Bioassay records: PubChem, several laboratories
SUMO Mot1 rescue – yeast Mot1-301 growth rescue at high temperature, primary screen, SUMOylation pathway inhibitor project, S. cerevisiae, ATP luminescence, 38.5C. AID 2716, 2010. actives 1% (n = 320,000). S. cerevisiae Mot1-301 growth rescue; percent above DMSO median, 100 means doubled. growth rescue, % at 18.8 µM;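 active = every valid replicate shows activation above 250% relative to neutral control wells; inactive = the rest, any valid replicate at or below 250%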;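 also: OY570 slx delta 5 strain wells were the positive control but not used for scaling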
tim10-1 inh – growth inhibitors of tim10-1 mutant yeast, primary screen, luminescence, uHTS. S. cerevisiae tim10-1 ts strain growth, BacTiter-Glo, 24 h. inhibition, % at 20 µM. actives 2.2% (n = 330,000);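 active = inhibition of at least 40%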;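 also: mutant grown at 25 °C; 0% = DMSO wells with yeast and 100% = wells holding no yeast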
TIM10 inh – growth inhibitors of isogenic TIM10 control yeast, primary screen, counter-screen for tim10-1 yeast inhibitor project, luminescence, uHTS; S. cerevisiae TIM10 strain growth, BacTiter-Glo luminescence, 24 h; inhibition, % at 10 µM; actives 1.4% (n = 330,000);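 active = inhibition of 40% or more at the single tested concentration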;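 also: wild-type TIM10 isogenic control strain grown at permissive 25 °C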
tim23-1 inh – growth inhibitors of tim23-1 mutant yeast, primary screen, luminescence, uHTS. inhibition, % at 20 µM. AID 463212, 2010. actives 1.3% (n = 330,000). S. cerevisiae tim23-1 growth, BacTiter-Glo luminescence, 24 h;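 active = growth inhibition of the mutant yeast at or above 50%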;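 also: temperature-sensitive mutant grown at 25 °C; plate controls were DMSO-treated mutant yeast for no effect and medium wells lacking yeast for full effect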
PfHsp90 set2 – growth inhibition of PfHsp90-expressing yeast, primary screen, antimalarial PfHsp90 inhibitor project, S. cerevisiae, BacTiter-Glo luminescence, single point, set 2; BacTiter-Glo ATP, 48 h; yeast lacking PDR1 and PDR3 efflux regulators; inhibition, % at 9.4 µM; actives 0.32% (n = 310,000); AID 504621, 2011;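 active = every replicate shows inhibition above about 80%, whatever the replicate mean, limit read from the data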;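 also: 0% = DMSO neutral controls and 100% = 20 µM radicicol positive controls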
tim10-1 conf – growth inhibitors of tim10-1 mutant yeast, confirmation, single concentration, luminescence, S. cerevisiae | actives 56% (n = 7,400) | inhibition, % at 20 µM | shares compounds with tim10-1 inh | S. cerevisiae tim10-1 ts strain growth, BacTiter-Glo, 24 h;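 active = inhibition of yeast growth at or above a set limit in either of two repeat tests at 20 µM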;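 also: tim10-1 mutant grown at permissive 25 °C to find synthetic lethal compounds; 0% = DMSO yeast wells and 100% = medium wells without yeast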
The depositor's hits bear a star; · = not tested or not shown. Compounds with a hit are over-represented: about 4.4% of the library has one in this group of screens.

SMILES	SUMO Mot1 rescue	tim10-1 inh	TIM10 inh	tim23-1 inh	PfHsp90 set2	tim10-1 conf
Cc1ccsc1CN1CC(=O)N(c2c(C)cccc2C)C1=S	168	45*	24	39	·	36*
CC(C)c1ccc(/C=C2\C(=O)N(CCN3CCOCC3)C(=S)N2C)cc1	1	45*	33	43	7	40*
CC(=O)c1ccc2c(c1)c(C#N)c1ccccc1[n+]2[O-]	·	68*	18	48	-46	51*
N#CCc1ccc(Oc2ncc(C(F)(F)F)cc2Cl)cc1	19	48*	31	39	-13	28
CCOC(=O)CS(=O)(=O)c1ccccc1	·	7	7	12	16	·
O=C(COc1ccc2c3c(c(=O)oc2c1)CCC3)NCC1CCC(C(=O)O)CC1 (centres undefined)	9	-3	0	-1	-10	·
Cc1ccc(S(=O)(=O)/N=C(/Nc2ccc(O)c(C(=O)O)c2)c2ccccc2)cc1	-15	6	4	11	11	·
O=C1CN(S(=O)(=O)c2cc(C(=O)O)ccc2Cl)c2ccccc2N1	-21	8	9	4	9	·
Cc1nn(Cc2ccc(Cl)cc2)c(C)c1NC(=O)c1ccc([N+](=O)[O-])cc1	1	53*	16	40	-33	41*
O=C(c1ccc2c(c1)OCO2)N1CCC2(CC1)Oc1ccc(F)cc1C(=O)C21CC(c2ccccc2)=NO1 (centres undefined)	22	42*	-12	-2	-6	34*
Cc1ccc(S(=O)(=O)N(C)C)cc1NC(=S)N(C)C1CCN(C)CC1	150	15	-8	13	-11	·
CC(C)(C)OC(=O)COc1cc(F)ccc1[N+](=O)[O-]	13	5	-6	18	-1	·
O=C1CC(/C=C/c2ccccc2)=Nc2ccccc2N1	12	17	20	13	-25	·
Cc1cc(C)nc(Sc2ccc([N+](=O)[O-])cc2[N+](=O)[O-])n1	-27	47*	9	43	-27	30*
N#Cc1c(NC(=S)NC(=O)Cc2cccs2)sc2c1CCCCC2	-14	47*	19	33	·	29
O=C(O)CCC(=O)N(Cc1ccco1)C1CC(=O)N(c2ccccc2)C1=O (centres undefined)	-1	-12	13	16	8	·
Cc1cccc(NCCC(=O)c2ccc([N+](=O)[O-])cc2)c1C	69	40*	23	22	·	38*
O=C(O)c1ccccc1C(=O)Nc1cc(-c2ccccc2)[nH]n1	8	12	10	-4	6	·
CCc1cccc(C)c1NC(=O)c1cc(-c2ccncc2)nc2ccccc12	·	42*	16	27	1	23
O=C(C[C@H]1C/C=C\CCC(=O)OC[C@H]2CCCN2C1=O)NCCO	-10	7	3	9	-13	·
COc1ccc(NC(=O)/C=C/c2cccc(C(F)(F)F)c2)cn1	72	9	-5	31	-18	·
O=C(COC(=O)c1c(Cl)ccc(Cl)c1Cl)NCC1CCCO1 (centres undefined)	15	1	-3	3	-2	·
O=C(N(c1ccccn1)c1ccccn1)C12CC3CC(CC(C3)C1)C2	24	42*	1	32	2	28
Cc1cccc(C)c1NC(=O)c1cc(-c2ccccn2)nc2ccccc12	-4	41*	18	33	-15	27
O=C(CCN=C1NS(=O)(=O)c2ccccc21)OCc1ccccc1	13	4	8	1	-13	·
O=C(CCc1nnc2n(Cc3ccc(Cl)cc3)c(=O)c3ccccc3n12)N1CCN(c2ccccn2)CC1	7	44*	15	31	-37	19
COc1ccc(OC)c(S(=O)(=O)NCC(c2ccco2)S(=O)(=O)c2ccccc2)c1 (centres undefined)	-10	43*	3	11	·	38*
CCOC(=O)C1CCN(C2=NC(=O)/C(=C/c3ccc(OC)c(OC)c3)S2)CC1	15	31	10	20	-3	·
